# From PubChem BioAssay
# IL1B secr inh – blocks inflammasome-driven IL-1 beta release; THP-1 LPS/ATP IL-1B secretion, AlphaLISA, 16 h; hits give low values; activity change, % at 57.5 µM; hit rate 4.7% among 360,000; AID 743279; in the data active = activity change below about -50%; inconclusive = mostly about -30% to -49%
#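 Secreted IL-1B measured by AlphaLISA bead assay after 16 h compound exposure of THP-1 cells; compounds (final up to 57.5 uM) added 1 h before LPS (250 ng/mL) and ATP (1.25 mM) stimulation; lower signal means less secretion.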
# 12-LOX inh – blocks human arachidonate 12S-lipoxygenase. P18054. purified 12hLO, xylenol orange hydroperoxide absorbance. Potency, µM (titrated, usually from 108 µM), inactives show at the highest dose activity change, negative = inhibition, actives largely listed as inhibitors. hit rate 1.1% among 580,000. AID 1671190; also: potency is read from the fitted curve at half-maximal effect
# Target sequence (P18054 whole entry, looked up): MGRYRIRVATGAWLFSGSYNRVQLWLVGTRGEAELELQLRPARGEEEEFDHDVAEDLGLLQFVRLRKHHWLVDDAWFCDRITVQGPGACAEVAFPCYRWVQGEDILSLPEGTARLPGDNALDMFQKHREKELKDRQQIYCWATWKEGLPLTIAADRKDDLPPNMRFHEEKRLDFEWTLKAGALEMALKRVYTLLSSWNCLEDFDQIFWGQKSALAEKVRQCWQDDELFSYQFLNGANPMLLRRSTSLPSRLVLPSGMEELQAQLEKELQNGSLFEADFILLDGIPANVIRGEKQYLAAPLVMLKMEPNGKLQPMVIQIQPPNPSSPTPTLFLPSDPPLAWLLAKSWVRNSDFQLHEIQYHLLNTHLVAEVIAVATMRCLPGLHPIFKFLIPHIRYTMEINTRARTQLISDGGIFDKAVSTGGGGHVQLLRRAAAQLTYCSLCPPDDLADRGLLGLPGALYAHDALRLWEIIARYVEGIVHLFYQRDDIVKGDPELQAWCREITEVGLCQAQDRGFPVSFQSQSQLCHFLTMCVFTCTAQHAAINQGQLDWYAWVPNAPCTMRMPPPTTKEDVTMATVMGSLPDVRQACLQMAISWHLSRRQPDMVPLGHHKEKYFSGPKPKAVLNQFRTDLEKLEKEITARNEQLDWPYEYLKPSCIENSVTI
#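 Purified human 12hLO at 150 nM in 25 mM Hepes, 0.01% Triton X-100, pH 7.0, preincubated 15 min at room temperature with compound. Reaction started with 40 uM arachidonic acid, 30 min at room temperature. Hydroperoxide measured by Fe-xylenol orange, 573/405 nm absorbance ratio.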
# DT40 TDP1 CPT – growth inhibition of DT40 Tdp1-/-;hTDP1 cells with camptothecin (screen for TDP1 inhibitors) | chicken DT40 Tdp1-/-;hTDP1 cells + 20 nM CPT, ATP luminescence, 48 h | Potency, µM (series often up to 46.2 µM), inactives show at the top dose activity change, negative = growth inhibition, hits mostly inhibitors | hit rate 12% among 420,000; also: potency is read from the fitted curve at half-maximal effect; nearly all actives have a fitted effect of over 55% in size
#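 Chicken DT40 Tdp1-/- cells complemented with human TDP1, 400 cells/well, exposed to compounds plus 20 nM camptothecin for at least 48 h at 37 C; viability read as ATP content by CellTiter-Glo luminescence.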
# HT1080 IDH1KD tx – HT-1080 IDH1 knockdown cell toxicity (counter line). hit rate 2% among 360,000. Potency, µM (top dose mostly 46.1 µM), without a hit: at the highest dose activity, negative = toxicity, actives largely listed as cytotoxic. HT-1080 IDH1 knockdown viability, ATP luminescence, 48 h;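 also: potency is read from the fitted curve at half-maximal effect; 0% = DMSO wells and -100% = cell-free medium wells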
#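 Viability of IDH1-knockdown HT-1080 fibrosarcoma cells was assessed by CellTiter-Glo after 48 h at 37 °C with titrated compound; concentration-effect curves were classified by fit quality and response size.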
# HT1080NT lethal – kills 2HG-producing HT-1080-NT fibrosarcoma cells; HT-1080-NT fibrosarcoma viability, CellTiter-Glo ATP luminescence, 48 h; Potency, µM (series often up to 46.1 µM), inactives show at the top dose activity, negative = less viability, actives largely listed as cytotoxic; hit rate 1.6% among 360,000;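 also: NT is the 2HG producing partner of a matched IDH1 knockdown line; potency is read from the fitted curve at half-maximal effect; 0% = DMSO-treated cells and -100% = media-only wells without cells; nearly all actives have a fitted effect of over 55% in size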
#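 HT-1080-NT fibrosarcoma cells (2HG-overproducing), 750 cells/well in RPMI with 5% FBS, dosed after 2 h and incubated 48 h at 37C. CellTiter-Glo luminescence normalized to DMSO and no-cell wells; concentration-response curves fitted and classed.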
# DT40 TDP1 no CPT – qHTS for Inhibitors of human tyrosyl-DNA phosphodiesterase 1 (TDP1): qHTS in cells in absence of CPT; DT40 Tdp1-/- hTDP1 cells, no CPT, ATP luminescence, 48 h; Potency, µM (titrated, usually from 46.2 µM), without a hit: top-dose activity change, negative = growth inhibition, hits mostly inhibitors; hit rate 15% among 420,000; AID 686978, 2013; also: potency is read from the fitted curve at half-maximal effect; nearly all actives have a fitted effect of over 55% in size
#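 Compound effects on proliferation are scored in DT40 Tdp1-/-;hTDP1 cells in the absence of CPT. ATP levels (CellTiter-Glo luminescence) are recorded after a ≥48 hr, 37 °C incubation.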
# An asterisk follows results filed as active; u = inconclusive; x = no result shown. Shown is part of a subset that was picked to be rich in hits. Unless noted, calls follow the shape of the dose curve; as a rule, active = well fitted curve in the direction sought with a large enough effect; inconclusive = small, poorly fitted or top-dose-only effect, or another doubt; inactive = no such curve, though single readings can be large; an effect the other way counts as inactive or inconclusive. Unless noted, % is scaled to controls: 0 for no effect and ±100 for the full control effect.
SMILES,IL1B secr inh,12-LOX inh,DT40 TDP1 CPT,HT1080 IDH1KD tx,HT1080NT lethal,DT40 TDP1 no CPT
CCCCNC(=S)Nc1cccc(C)c1,x,-29.3%,x,x,x,x
O=S(=O)(Nc1nc2ccccc2nc1Nc1ccc(F)cc1)c1cccc2nsnc12,x,1.1%,x,x,x,x
O=C(CSc1ccc2nnc(-c3cccc(F)c3)n2n1)N1CCCc2ccccc21,5.6,-5.6%,u,1.6%,-6.8%,18.4µM*
Cc1ccccc1OCC(=O)Nc1ccccc1-c1ccccc1NC(=O)COc1ccccc1C,-5.4,-27.1%,u,1.2%,9.2%,14.6µM*
COc1ccc(S(=O)(=O)N2CCCCC2)cc1NC(=O)c1nn(C(C)C)c(=O)c2ccccc12,x,6.2%,x,x,x,x
CC1(OC(=O)C2CCCC2)C(=O)C=C2C=C(c3ccsc3)N(c3ccccc3)C=C2C1=O (stereo not drawn),-3.0,12.6µM*,u,-5.1%,0.6%,u
Cc1cccc(Cn2c(C(C)(C)C)cc3cccnc32)c1,-23.3,-7.1%,u,u,u,20.6µM*
CC(C)NC(=S)NN=C1CCC(c2ccccc2)CC1 (stereo not drawn),10.4,u,u,11.9%,6.9%,16.4µM*
Cc1ccc(S(=O)(=O)N2CCCCC2)cc1C(=O)OCC(=O)N1c2ccccc2NC(=O)C1(C)C,-7.2,3.8%,u,11.7%,14.0%,u
Cc1ccc2c(C(=O)CN3CCN(CCO)CC3)c(C)[nH]c2c1,x,-46.2%,x,x,x,x
O=C(Nc1cccc(NC(=O)c2ccc([N+](=O)[O-])o2)c1)c1ccco1,-89.6*,-7.3%,5.8µM*,10.3µM*,18.4µM*,5.17µM*
O=C(C[C@@H]1C/C=C\C[C@H](NC(=O)OCC2c3ccccc3-c3ccccc32)C(=O)O[C@H](c2ccccc2)CNC1=O)NCCO,26.6,u,2.59µM*,-3.0%,-0.2%,2.06µM*
CC1(C(=O)Nc2ccc3nc[nH]c3c2)CCN1C(=O)Cc1ccc(-c2ccccc2)cc1 (stereo not drawn),23.8,-10.1%,u,-25.9%,-16.4%,16.4µM*
COc1cc2c(NC3CCN(C)CC3)nc(N3CCCN(C)CC3)nc2cc1OCC1CCCNC1 (stereo not drawn),x,x,-15.8%,x,x,-0.1%
Cc1nn(-c2ccccc2)c(N2CCCC2)c1/C=N/n1cnc2scc(-c3ccccc3)c2c1=O,36.9,416.1%,10µM*,1.5%,0.9%,12.6µM*
O=C(Nc1cccc(S(=O)(=O)N2CCCCC2)c1)c1ccc(S(=O)(=O)C(F)F)cc1,-81.5*,-2.9%,u,-15.4%,-0.5%,u
CC(C)(C)c1ccc2cc(C(=O)N3CCCCC3)[nH]c2c1,x,-0.1%,x,x,x,x
Cc1ccc(-c2nc3cccnc3o2)cc1NC(=O)COc1ccc(C(C)(C)C)cc1,-9.1,1.8%,14.6µM*,u,u,9.2µM*
Cc1ccc(C(CC(=O)Nc2ccc(F)c(Cl)c2)N2Cc3ccccc3C2=O)cc1 (stereo not drawn),x,-16.4%,u,x,x,u
Cc1cc(C(=O)Nc2ccc(S(=O)(=O)N3CCCCCC3)cc2)no1,x,-14.3%,x,x,x,x
CC1=C(C)CC(C(=O)NC(c2ccccc2)c2ccccc2)C(C(=O)O)C1 (stereo not drawn),x,0.7%,x,x,x,x
COc1cc(/C=N/NC(=O)c2c(-c3c(Cl)cccc3Cl)noc2C)ccc1OCC(N)=O,87.0,7.4%,-0.5%,-2.8%,-0.1%,-12.3%
CCOc1cc(C)c(Cl)cc1S(=O)(=O)n1cnc2ccccc21,3.5,u,-28.1%,-7.8%,-1.5%,u
Cc1ccccc1NC(=O)c1ccc(C)c(S(=O)(=O)N2CCN(C)CC2)c1,0.0,-9.8%,-4.9%,1.8%,7.1%,18.8%
CCOc1ccc(Cn2cnc3c2c(=O)n(C)c(=O)n3C)cc1OCC,x,-38.4%,x,x,x,x
